Statin myotox sup – suppressors of simvastatin-induced myotoxicity in C2C12 myotubes | ATP luminescence, 48 h; scaled: DMSO 0, geranylgeraniol control 100 | rescue of ATP level, % at 7.49 µM | 330,000 tested, 0.78% active | AID 602340;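 active = mean ATP rescue above about 67%, or every replicate alone reaching that limit, limit read from the data, passing the limit was not always enough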;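 note: myotubes were challenged with 10 µM simvastatin during compound exposure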
Wnt bcat act – Wnt/beta-catenin pathway activation | Wnt/beta-catenin reporter cell assay, activator, plate reader | activation, % at 9.35 µM | 300,000 tested, 1.2% active | AID 743398; in the data active = activation above about 30%, passing the limit was not always enough;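 note: 0% = neutral control wells and 100% = positive control wells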
MITF TRPM1 inh – reduces MITF-dependent TRPM1 promoter luciferase signal; AID 488899; SK-MEL-5 TRPM1 promoter luciferase, 24 h; 330,000 tested, 0.83% active; inhibition, % at 12.5 µM;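 active = mean inhibition across replicates of 60% or more, whatever share of single replicates reaches that level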
EBV LMP1 NFkB – reduces LMP1-driven NF-kappaB luciferase signal. inhibition, % at 12.5 µM. LMP1-induced NF-kappaB luciferase reporter cells, luminescence. 350,000 tested, 0.69% active; in the data active = inhibition above about 41%;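 note: 0% = neutral control wells and 100% = reference inhibitor control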
esBAF inh – blocks esBAF chromatin remodeling in mouse ES cells; reporter increase, % at 12.5 µM; AID 602393; 350,000 tested, 2% active; Bmi1-luciferase knock-in reporter, 24 h; 100% = twice the neutral-well signal; in the data active = activation above about 40%;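 note: 0% = median of the plate's neutral control wells and 100% = double that signal; a rise in the Bmi1 reporter signal indicates esBAF inhibition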
MITF TRPM1 HTS – activators of MITF-driven TRPM1 promoter activity in SK-MEL-5 cells. SK-MEL-5 TRPM1-promoter luciferase, 24 h; % of positive control, neutral wells = 0. activation, % at 12.5 µM. 300,000 tested, 0.75% active. AID 588334;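 active = mean activation of at least 80% with every replicate also reaching 80%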;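 note: 0% = neutral control wells and 100% = parthenolide positive control wells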
Starred values were filed as active, the others as inactive; ? = inconclusive; · = no result given; ! = not active in a repeat. A selection: hits, their analogues and other compounds. The true share with any hit is near 4%.

SMILES	Statin myotox sup	Wnt bcat act	MITF TRPM1 inh	EBV LMP1 NFkB	esBAF inh	MITF TRPM1 HTS
Nc1nnc(SCC(=O)Nc2cccc(S(=O)(=O)N3CCOCC3)c2)s1	-3	-1	3	3	1	-2
O=C(C[C@@H]1C=C[C@H](NC(=O)Nc2cc(F)ccc2F)[C@@H](CO)O1)NCCCN1CCOCC1	4	·	·	·	-3	·
CCOC(=O)c1c(C)[nH]c(C(=O)OCC(=O)NCc2ccco2)c1C	-1	·	·	-5	49*	·
COc1ccc(C2Nc3ccccc3C(=O)N2c2ccc(C)cc2)cc1Cn1cc([N+](=O)[O-])cn1 (stereo not given)	-33	7	-86	-9	39	91*
COc1ccccc1NC(=O)c1cc2ccccc2o/c1=N\O	-3	·	-9	-15	39	8
Cc1ccc(O)c(NC(=O)c2noc3c2CCCCC3)c1	-63	27	-23	-30	51*	25
O=C(c1cc(-c2ccc(F)cc2)on1)N1CCCCCC1	53	-4	-129	-21	22	138*
O=c1c(Br)c(N2CCCC2)cnn1-c1ccccc1	-6	·	-18	-22	26	16
COCCn1c(Cc2ccccc2)nnc1SCC(=O)Nc1ccccc1	·	·	-11	-5	·	6
Cc1nc2nc(CSc3nnc(C)s3)cc(=O)n2[nH]1	107*!	-2	11	-1	1	-9
COc1ccc(CCNC(=O)C2CC(c3cccc([N+](=O)[O-])c3)=NO2)cc1 (stereo not given)	6	15	-76	-29	70*	76
CN(C)Cc1cn(CC[C@@H]2CC[C@H](NC(=O)Nc3ccc4c(c3)OCO4)[C@H](CO)O2)nn1	5	·	·	·	-2	·
CCN1/C(=C/C=C/c2oc3ccc(-c4ccccc4)cc3[n+]2CC)Oc2ccc(-c3ccccc3)cc21	-97	-8	102*	44*	-85	-101
CCN(CC)C(=O)c1ccc(NS(=O)(=O)c2ccc(/C=C/C(=O)O)cc2)cc1	·	0	6	6	·	-8
CCN(CC)c1ccc(NC(=O)c2ccc(Br)o2)cc1	-28	70*	-92	-39	43*	97*
CC(C)(O)C(=O)N/N=C\c1ccc(OC/C=C/c2ccccc2)cc1	6	13	-100	9	29	105*
N/C(=N\OC(=O)c1ccc(F)cc1)c1ccc(Br)cc1	-8	44*	-61	-32	56*	66
Cc1ccc(C2CN=NC23CCc2ccccc2C3=O)cc1 (stereo not given)	-7	3	-7	5	48*	7
CC(C)NC(=O)c1cccc(NC(=O)CC2SC(N3CCCCC3)=NC2=O)c1 (stereo not given)	·	2	-1	4	·	-4
COc1ccccc1OCc1ccc(C(=O)N(C)C)o1	2	·	-6	0	21	10
CCCn1c(=O)c(C(=O)Nc2ccccc2)c(O)c2ccccc21	2	·	40	-4	31	-38
O=C(Nc1ncc2c(n1)CC(c1ccco1)CC2=O)c1ccccc1 (stereo not given)	·	16	13	-4	·	-10
CC(=O)Nc1cccc(OCc2ccc([N+](=O)[O-])cc2)c1	·	43*	·	-24	·	·
CC(=O)Nc1ccc(S(=O)(=O)NC(C)C(=O)NCC(c2ccco2)N2CCCCC2)cc1 (stereo not given)	6	1	·	0	11	·
O=C(NCc1ccccc1)c1cnc(Cl)c(Cl)c1	-30	4	-9	3	6	13
SMILES	Statin myotox sup	Wnt bcat act	MITF TRPM1 inh	EBV LMP1 NFkB	esBAF inh	MITF TRPM1 HTS
CCn1c(C(=O)OC)cc2c1ccn2-c1ccc(F)cc1	-84	84*	-113	-46	71*	121*
CCC(=O)NCCc1nc2cc(NC(=O)c3ccc(Cl)cc3)ccc2n1C	-12	37*	-120	-31	30	123*
O=C(Nc1ccc(N2CCOCC2)cc1)c1ccncc1	·	3	-9	3	17	12
CC(C)(C)NC(=O)CN1CCC(O)(c2ccccc2)CC1	24	-2	1	0	-3	0
CC(C)CN(C(=O)CSc1nn(-c2ccc(Cl)cc2)c(=S)s1)C1CCS(=O)(=O)C1 (stereo not given)	·	0	7	-1	·	-3
Cc1ccc2oc(C(=O)Nc3ccc(S(=O)(=O)Nc4onc(C)c4C)cc3)c(C)c2c1	3	0	-4	66*	59*	4
COc1cc(Cl)ccc1OCc1cc(C(=O)N2CCCC(OC)C2)no1 (stereo not given)	4	45*	-62	-44	75*	55
Cc1c(C(=O)Nc2nccs2)oc2ccc(Br)cc12	-13	1	-29	-63	72*	30
CCCCNC(=O)C1CC(c2cccc(F)c2)=NO1 (stereo not given)	2	32*	-91	-25	85*	89*
CCc1nnc(NC(=O)c2ccc(Cl)nc2)s1	5	0	-65	-6	?	52
O=C(Nc1cccc(F)c1)Nc1ccc2c(c1)OCO2	-12	?	-83	-20	50*	?
O=C(Cn1cc(C(F)(F)F)cc(Cl)c1=O)NCCc1ccc(Cl)cc1Cl	·	5	-8	-10	·	12
COc1ccc(/C=N/NC(=O)c2cccnc2)c2ccccc12	-18	-1	1	4	16	-7
C[C@@H]1CN([C@H](C)CO)S(=O)(=O)c2ccc(C#C[C@@H](C)O)cc2O[C@@H]1CN(C)Cc1cncnc1	-11	·	·	·	-6	·
CC(=O)N1CCc2cc(S(=O)(=O)NC(C(=O)NCc3ccccc3)C(C)C)ccc21 (stereo not given)	2	-2	1	-10	-4	4
CCCCn1c(=O)[nH]c(=O)c2c1nc(COc1ccc(C#N)cc1)n2CCC	·	·	0	-8	·	1
COc1ccc(S(=O)(=O)Nc2ccc3c(c2)C(=O)N([C@H](C)CO)C[C@@H](C)[C@@H](CN(C)S(=O)(=O)c2ccc(F)cc2)OCCCC[C@H](C)O3)cc1	141*	·	·	·	11	·
C[C@@H]1CN([C@@H](C)CO)C(=O)c2cc(NC(=O)CCC(F)(F)F)ccc2O[C@H]1CN(C)Cc1ccc2c(c1)OCO2	6	·	·	·	-1	·
CSCC[C@H](NC(=O)[C@@H]1Cc2ccccc2CN1)C(=O)NC[C@H]1CC[C@H](C(=O)O)CC1	-3	0	-89	-17	-1	92*
NC(=O)c1ccc(NC(=O)COC(=O)CNC(=O)c2sc3ccccc3c2Cl)cc1	-4	-3	-2	6	-10	2
CC(=NNC(=S)N1CCN(c2ccccn2)CC1)c1nccs1	·	·	·	74*	·	-60
NNc1nc(-c2ccccc2)cc(-c2ccc(Br)cc2)n1	23	-1	-13	5	-4	11
N#C/C(=C\c1ccc(Oc2ccc(C(F)(F)F)cc2[N+](=O)[O-])cc1)c1nc2ccccc2[nH]1	·	·	0	2	·	3
CC(C)Cc1cc(C(=O)Nc2cccc(O)c2)no1	6	18	-12	-2	-27	8
CCOC(=O)C1CCN(c2c(NCCN3CCCCC3C)c(=O)c2=O)CC1 (stereo not given)	-10	-2	·	-2	6	·
COc1ccc(NC(C)=O)cc1S(=O)(=O)NC1CCSc2ccccc21 (stereo not given)	9	4	4	-8	2	-6
COCCCN1C(=O)c2ccc(C(=O)Nc3cccc(OC)c3)cc2C1=O	5	·	-8	-6	35	10
Cn1ccc(NC(=O)c2ccc(Cl)cc2Cl)n1	1	35*	-82	-3	30	?
Cc1ccc(C2C=C(c3ccccc3OC(F)F)Nc3ncnn32)cc1 (stereo not given)	107*	·	3	2	6	-3
CC(=O)Oc1ccc([C@@H]2COc3c(ccc4c3C=CC(C)(C)O4)C2)c(OC(C)=O)c1	16	30	-49	-29	50*	49

Compound activity: PubChem, Broad Institute
